14 molecules from the supplement of paper PMC8877412 can be followed below.

Molecules are shown by their SMILES. Structures can show the parent of a compound that is named as a salt. ± gives the uncertainty stated by the source.

The assay relates to NCC-PMP1-C1. Kind of assay: cell viability relative to DMSO control; higher = less growth inhibition. Particulars: 10 µM; 72 h. How it is done:
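NCC-PMP1-C1 pseudomyxoma peritonei cells were seeded in 384-well plates coated with Matrigel and MEF (1e4 cells). Viability was read after 72 h by CCK-8 and expressed as % of the DMSO control, mean ± SD of duplicates.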
As usually defined, the cell viability is a read-out of living cells in per cent, often relative to untreated cells. Regarding `Cn1c(CCCC(=O)O)nc2cc(N(CCCl)CCCl)ccc21` [Bendamustine HCl], the cell viability stood at 127 ± 6%.

With `O=C1C2CCN(CC2)C1(CO)CO`, the cell viability amounted to 78.8 ± 3.1%.

Regarding `O=P1(N(CCCl)CCCl)NCCCO1` (centres undefined) [Cyclophosphamide Monohydrate], the cell viability amounted to 107 ± 9.1%.

Consider `CC[C@@]1(O)C(=O)OCc2c1cc1n(c2=O)Cc2cc3ccccc3nc2-1` [Camptothecin], for which the cell viability was found to be 82.2 ± 14%.

On to `C=C1C[C@@H]2[C@H](CC[C@]3(C)C(=O)CC[C@@H]23)[C@@]2(C)C=CC(=O)C=C12` [Exemestane], for which the cell viability turned out to be 138 ± 5.7%.

For `O=P1(NCCCl)OCCCN1CCCl` (centres undefined) [Ifosfamide], the cell viability stood at 106.5 ± 0.13%.

Regarding `C=CCN1CC[C@]23c4c5ccc(O)c4O[C@H]2C(=O)CC[C@@]3(O)[C@H]1C5` [Naloxone HCl], the cell viability is 1.93 ± 1.3%.

For the molecule `NCCCNCCSP(=O)(O)O` [Amifostine], the cell viability is 95.3 ± 16%.

For the molecule `C/C=C(\C)C(=O)N[C@@H](c1ccccc1)[C@@H](O)C(=O)O[C@H]1C[C@@]2(O)[C@@H](OC(=O)c3ccccc3)[C@@H]3[C@]4(OC(C)=O)CO[C@@H]4C[C@H](O)[C@@]3(C)C(=O)[C@H](OC(C)=O)C(=C1C)C2(C)C` [Cephalomannine], the cell viability was 74.9 ± 6.8%.

Take `CC(=O)OC12COC1CC(O)C1(C)C(=O)C(O)C3=C(C)C(O)CC(O)(C(OC(=O)c4ccccc4)C21)C3(C)C` (centres undefined) [10-Deacetylbaccatin-III]: the cell viability is 94.7 ± 12%.

For `O=C(O)CCCc1ccc(N(CCCl)CCCl)cc1` [Chloroambucil], the cell viability came to 87 ± 20%.

Take `COCC1(CO)C(=O)C2CCN1CC2` (centres undefined): the cell viability is 115 ± 8.3%.

In the case of `Cc1c(N)nc(C(CC(N)=O)NCC(N)C(N)=O)nc1C(=O)NC(C(=O)NC(C)C(O)C(C)C(=O)NC(C(=O)NCCc1nc(-c2nc(C(=O)NCCC[S+](C)C)cs2)cs1)C(C)O)C(O[C@@H]1O[C@@H](CO)[C@@H](O)[C@H](O)[C@@H]1O[C@H]1O[C@H](CO)[C@@H](O)[C@H](OC(N)=O)[C@@H]1O)c1cnc[nH]1` (some centres undefined) [Bleomycin Sulfate], the cell viability stood at 80.5 ± 1.4%.

As to `N.N.[Cl][Pt][Cl]` [Cisplatin], the cell viability was determined as 102 ± 3.3%.
